SMILES strings stand for the structures. The campaign covered roughly 16,000 compounds. About 4,000 (25%) were called active. About 26% were inconclusive and are not listed. Only a sample is shown. Unmarked numbers belong to inactive results. The call rests on the fitted dose curve; in most records, active means well fitted curve in the direction sought with a large enough effect; inconclusive means small, poorly fitted or top-dose-only effect, or effect the other way; inactive means no such curve, though single readings can be large or run the other way.
On the % scale 0 is the no-effect control and ±100 the full control effect.

For the test, the target named is Cytochrome P450 2C9 (Homo sapiens) (UniProt P11712). Kind of test: Cytochrome panel assay with activity outcomes. To be noted: recombinant CYP, pro-luciferin dealkylation, luminescence, p450-cyp2c9; series mostly up to 57.1 µM; activity, negative = inhibition: at the top concentration.
Sequence of Cytochrome P450 2C9 (Homo sapiens) (P11712 whole entry, looked up): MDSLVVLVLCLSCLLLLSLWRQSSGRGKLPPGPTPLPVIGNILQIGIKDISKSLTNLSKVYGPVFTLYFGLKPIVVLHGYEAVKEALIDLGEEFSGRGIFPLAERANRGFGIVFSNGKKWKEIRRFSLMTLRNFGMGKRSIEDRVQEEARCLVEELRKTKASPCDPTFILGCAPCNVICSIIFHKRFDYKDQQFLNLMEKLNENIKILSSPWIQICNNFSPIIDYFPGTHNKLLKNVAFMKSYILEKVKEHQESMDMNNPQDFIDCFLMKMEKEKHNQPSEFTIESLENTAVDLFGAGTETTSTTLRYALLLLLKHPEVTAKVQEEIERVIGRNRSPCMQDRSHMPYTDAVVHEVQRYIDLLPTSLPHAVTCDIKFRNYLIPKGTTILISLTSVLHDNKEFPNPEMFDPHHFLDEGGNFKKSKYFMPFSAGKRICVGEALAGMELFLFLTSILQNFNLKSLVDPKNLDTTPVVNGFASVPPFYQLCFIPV
Regarding `C/C(=N\NC(=O)CC1N=C(Cc2ccccc2)NNC1=O)c1ccc(Cl)cc1Cl` (stereo not given), the “activity, negative = inhibition” value was -30%. Still for that read-out and setting: under `CN(C)C(=O)c1ccc(-c2cncnc2NCc2cccnc2)cc1` stands 8.29% [at 2.29 µM]; under `Cc1c2c(nc3ccccc13)-c1cccc(=O)n1C2`, -16.3%. What is called AC50 is the midpoint of the concentration-response curve, whichever way the signal moves. Turning to `CCN1C(=O)[C@H]2[C@H]3[C@H](O)[C@H](O)C/C(=N/OC[C@@H](C)[C@H](OCc4ccccc4)C(C)C)[C@@H]3CC[C@@H]2C1=O`, the activity, negative = inhibition is 19.1% [at 11.4 µM].

For the compound `COc1ccc(-n2c(=O)c(C)nc3cnc(N4CCOCC4)nc32)cc1`, the “activity, negative = inhibition” value is -29.2%.

Take `O=C(c1cnccn1)N1CCC2(CC1)CN(c1cccc(-c3ccccc3)c1)C2`: the “activity, negative = inhibition” value was -12.8%. Take `Cc1ccccc1C(=O)NNC(=O)c1ccoc1C`: the “activity, negative = inhibition” value is 25%. Consider `COc1ccc(C)cc1NC(=O)CCC(=O)Nc1nnc(C(F)(F)F)s1`, for which the AC50 was 1.26 µM (active). As for `C[C@H](N=C(NC#N)Nc1ccncc1)C(C)(C)C`, the “activity, negative = inhibition” value is -23.6%.

For the compound `CC(=O)Nc1c(C)nn(-c2ccc(C)c(C)c2)c1C`, the “activity, negative = inhibition” value is -8.65%.

As for `CCOc1ccc(Cc2nccc3cc(OCC)c(OCC)cc23)cc1OCC`, the AC50 was 3.98 µM (active). As for `CN1CCN(Cc2nc3cccc4c3c([n+]2[O-])-c2ccccc2-4)CC1`, the activity, negative = inhibition is -11.8% [at 11.4 µM]. Regarding `COC(=O)[C@@]1(Cc2ccc(F)cc2)[C@H]2c3cc(C(=O)N4CCCC4)n(Cc4ccc(C)o4)c3C[C@H]2CN1C(=O)c1ccccc1`, the AC50 is 3.98 µM (active).

As for `N#CCCn1c(=O)c(-c2ccccc2)nc2cnc(OCc3ccccc3)nc21`, the AC50 is 12.6 µM (active).

Consider `O=C(CCN1C(=O)C2C3C=CC(C3)C2C1=O)Nc1c(F)cccc1F` (stereo not given), for which the “activity, negative = inhibition” value is -21.6%. Same read-out and setting: the value for `COC(=O)N1CCC2(CC1)CN(c1ccc(-c3ccccc3)cc1)C2` was -19.7%.

Regarding `CC(C)CN(CC#N)CC(C)C`, the activity, negative = inhibition is 4.39% [at 11.4 µM]. With `C[C@H]1[C@@H](O)[C@@H](C)\C=C/C=C\C=C/C=C\C=C/C=C\C=C/[C@@H](O[C@H]2O[C@@H](C)[C@@H](O)[C@@H](N)[C@@H]2O)C[C@@H]2O[C@](O)(C[C@@H](O)C[C@@H](O)[C@@H](O)CC[C@@H](O)C[C@@H](O)CC(=O)O[C@H]1C)C[C@@H](O)[C@H]2C(=O)O` (stereo in doubt), the activity, negative = inhibition is -2.12% [at 25.6 µM]. Consider `Cn1nnnc1SCc1ccccc1[N+](=O)[O-]`, for which the “activity, negative = inhibition” value is -16.4%. For the compound `Cc1ccccc1N1CCN(S(=O)(=O)C[C@@]23CC[C@H](C[C@H]2NC(=O)[C@@H](N)CCS(C)(=O)=O)C3(C)C)CC1`, the “activity, negative = inhibition” value is 8.89%. In the case of `OCCNc1nc(SCc2ccccc2)nc2sc3c(c12)CCC3`, the AC50 was 7.94 µM (active).

Turning to `CN(C(=S)Nc1ccccc1F)C1(c2ccccc2Cl)CCCCC1=O` (stereo not given), the concentration at half-maximal activity (AC50) was 17.8 µM (active).

Take `O=C(c1csnn1)N1CCC2(CC1)CN(c1ccccc1)C2`: the “activity, negative = inhibition” value is -11.7%. As to `O=C(c1ccccc1)c1nn(-c2ccccc2)c(=O)cc1C(F)(F)F`, the AC50 was 10 µM (active). As to `Cc1ccccc1-c1cc(N(C)Cc2ccco2)ncn1`, the activity, negative = inhibition is -5.66% [at 2.29 µM]. `CCN(CC)S(=O)(=O)c1ccc(NC(=O)COC(=O)c2ccc(Br)o2)cc1`: the AC50 was 8.91 µM (active).

With `COc1ncc2nc(-c3cccs3)c(=O)n(CCC#N)c2n1`, the “activity, negative = inhibition” value is -3.19%. `O=C(NC(=S)NNC(=O)c1cccs1)c1ccco1`: the AC50 is 15.8 µM (active). With `CCCSc1nc(NCc2ccco2)c2c3c(sc2n1)COC(C)(C)C3`, the half-maximal activity concentration (AC50) was 6.31 µM (active).

`Nc1n[nH]c2ccccc12`: the activity, negative = inhibition is -15.6% [at 11.4 µM]. Same read-out and setting: the value for `O=C(NCc1ccco1)c1ccc2c(=O)n(-c3ccccc3)c(=S)[nH]c2c1` was 9.67%.

Consider `O=C1SC(c2ccccc2)=C/C1=C\N1CCCCC1`, for which the half-maximal activity concentration (AC50) is 11.2 µM (active). On to `CC(=O)NCCNc1nc(-c2ccc3c(c2)OCO3)nc2ccccc12`, for which the activity, negative = inhibition is 5.84% [at 2.29 µM].

As for `Nc1ccc(Nc2ccccc2)cc1`, the AC50 was 8.91 µM (active). In the case of `CC(C)(Oc1ccc(CCNC(=O)c2ccc(Cl)cc2)cc1)C(=O)O`, the activity, negative = inhibition was -6.71% [at 25.6 µM].

For `COc1ccc(Oc2ncc3nc(-c4cccs4)c(=O)n(Cc4cccc(OC)c4)c3n2)cc1`, the AC50 is 1 µM (active). Take `Cc1cccc(NC(=O)NNC(=O)c2cc(-c3ccccc3Cl)nc3ccccc23)c1`: the AC50 is 1.58 µM (active). On the same count and under the same terms, under `O=C(CSc1nnc(CNc2ccc(F)cc2)o1)N1c2ccccc2Sc2ccccc21` stands 4.47 µM (active). As for `CS(=O)(=O)Nc1cccc(-c2nc(Nc3ccc(F)cc3)c3ccccc3n2)c1`, the “activity, negative = inhibition” value was -24.2% [at 2.29 µM]. For `Nc1nc(-c2cccc([N+](=O)[O-])c2)cc(-c2cc(-c3cccc([N+](=O)[O-])c3)nc(N)n2)n1`, the activity, negative = inhibition is 20.9% [at 11.4 µM]. For the compound `C=CC[N+]1(CC#CCOC(c2ccccc2)c2ccccc2)CCOCC1`, the “activity, negative = inhibition” value was -4.98%.

In the case of `O=C(O)c1ccc(Sc2nnnn2-c2ccccc2)c([N+](=O)[O-])c1`, the “activity, negative = inhibition” value is 19%. In the case of `COc1ccc(NC(=O)N2CCCC3(CCNCC3)C2)cc1`, the “activity, negative = inhibition” value was -5.11%. For `Cc1ccc(-c2cc(C(=O)NCc3ccco3)c3ccccc3n2)s1`, the AC50 is 3.98 µM (active). The same measure, in the same setting: under `COC(=O)c1c(-c2cc(OC)c(OC)c(OC)c2)c2ccnc(OCc3ncccn3)c2c(=O)n1Cc1ccnc(C)c1` stands 12.6 µM (active). As to `COC(=O)c1cc2n(n1)CCN(Cc1ccccc1F)C2=O`, the concentration at half-maximal activity (AC50) is 10 µM (active). On to `CN(C)C(=O)c1ccc(-c2ccc3ncnc(N4CCNCC4)c3c2)cc1`, for which the activity, negative = inhibition was 6.81% [at 2.29 µM]. For the compound `CC1(C)SC(=S)N(Cc2ccc3c(c2)OCO3)C1N(O)C(=O)NC1CCCCC1` (stereo not given), the half-maximal activity concentration (AC50) was 3.55 µM (active). Same read-out and setting: under `CCc1cc2c(NCc3ccco3)ncnc2s1` stands 4.47 µM (active). Regarding `O=c1oc2c(Cl)cc(Cl)cc2cc1-c1nnc(Nc2ccccc2F)s1`, the “activity, negative = inhibition” value is 25%.

(Values after PubChem BioAssay AID1851 (National Center for Advancing Translational Sciences (NCATS), 2009).)
